The record followed here is PubChem BioAssay (EPA / NIEHS).

Values joined by “and” are separate entries in the source; they are usually repeats but may differ in a detail not shown here. Equal entries are not always repeated. Results filed as inconclusive are left out. Active and inactive are the calls of the source. Rule for the calls, unless noted: active = hit-call score of the fitted dose curve at least 0.9, where 1 is the maximum; inactive = score below 0.9.

Assay [1] in a line: IUF_NPC1b_proliferation_BrdU_72hr: Leibniz Research Institute for Environmental Medicine (IUF) 72-hour Neural Progenitor Cell Bromodeoxyuridine (BrdU) Proliferation Assay (NPC1b) (AID 2284207). The essentials: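 Neural progenitor spheres of human fetal origin are treated for three days; BrdU added for the last 16 h is quantified by luminescence ELISA, with DMSO as baseline and EGF/FGF omission as positive control.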

Assay [2] in a line: IUF_NPC1a_proliferation_area_72hr: Leibniz Research Institute for Environmental Medicine (IUF) 72-hour Neural Progenitor Cell Proliferation Area Assay (NPC1a) (AID 2284208). In outline: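 Single 0.25–0.35 mm human fetal neural progenitor spheres in proliferation medium with EGF and FGF, exposed 72 h from plating without renewal at 37C, pH 7.2-7.6. Sphere area growth measured by automated phase-contrast imaging, relative to DMSO.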

Assay [3] is described as follows: IUF_NPC1_viability_72hr: Viability Assessment at 72 hours in the Leibniz Research Institute for Environmental Medicine (IUF) Neural Progenitor Cell Proliferation Assay (NPC1) (AID 2284209). In outline: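 Spheres of primary human neural progenitors were plated singly in proliferation medium and treated for 72 h. Mitochondrial reduction of resazurin was then measured by fluorescence and analysed against DMSO controls.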

A short description of assay [4]: IUF_NPC2a_radial_glia_migration_120hr: Leibniz Research Institute for Environmental Medicine (IUF) 120-hour Neural Progenitor Cell Migration Assay for Radial Glia Migration (NPC2a) (AID 2284298). The essentials: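 Human fetal-cortex neural progenitor spheres (0.3 mm) plated on poly-D-lysine/laminin in N2 differentiation medium, exposed 120 h at 37C with half-medium renewal at day 3. Radial glia migration distance (um) measured from Hoechst-stained nuclei images; DMSO baseline.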

Assay [5] can be described thus: IUF_NPC2a_radial_glia_migration_72hr: Leibniz Research Institute for Environmental Medicine (IUF) 72-hour Neural Progenitor Cell Migration Assay for Radial Glia Migration (NPC2a) (AID 2284299). The essentials: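 Single 0.3 mm neurospheres were plated per well in N2 differentiation medium and exposed from the start of differentiation. After 72 hours, brightfield images were taken and radial glia migration from the sphere core edge was measured manually in four directions, averaged per well.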

A short description of assay [6]: IUF_NPC2b_neuronal_migration_120hr: Leibniz Research Institute for Environmental Medicine (IUF) 120-hour Neural Progenitor Cell Migration Assay for Neuron Migration (NPC2b) (AID 2284300). In outline:
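0.3 mm hNPC spheres on poly-D-lysine/laminin in N2 differentiation medium exposed 120 h, half-medium refresh day 3; 7 concentrations, DMSO max 0.1%. Neuron (TUBB3) distance from sphere core by ICC imaging, normalised to radial glia migration.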

Assay [7] in a line: IUF_NPC3_neuronal_differentiation_120hr: Leibniz Research Institute for Environmental Medicine (IUF) 120-hour Neuronal Differentiation Assay (NPC3) (AID 2284301). The essentials:
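Neuronal differentiation of primary human neural progenitors measured by high-content imaging: percent TUBB3+ of Hoechst+ nuclei within migrated area at 120 h, seven-point serial dilution plus solvent control, gain or loss relative to DMSO.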

Assay [8] can be described thus: IUF_NPC4_neurite_length_120hr: Leibniz Research Institute for Environmental Medicine (IUF) 120-hour Neuronal Morphology Assay for Neurite Length (NPC4) (AID 2284302). In outline:
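Neurons from differentiating human fetal neural progenitor spheres are scored for average neurite length after five days of compound exposure. Fitting uses DMSO as negative control.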

A short description of assay [9]: IUF_NPC4_neurite_area_120hr: Leibniz Research Institute for Environmental Medicine (IUF) 120-hour Neuronal Morphology Assay for Neurite Area (NPC4) (AID 2284305; active = hit-call score of the fitted dose curve at least 0.9, where 1 is the maximum). In outline: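 Endpoint at 120 h: automated imaging of TUBB3/Hoechst-stained differentiating human neural progenitor spheres, neurite area per neuron from skeletonization. DMSO solvent control, not above 0.1%, set the baseline; medium was half-replaced on day 3.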

Assay [10] can be described thus: IUF_NPC2-5_cytotoxicity_72hr: Cytotoxicity Assessment at 72 hours in the Leibniz Research Institute for Environmental Medicine (IUF) Neural Progenitor Cell Migration and Differentiation Assay for Cytotoxicity (NPC2-5) (AID 2284306; active = hit-call score of the fitted dose curve at least 0.9, where 1 is the maximum;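 note: LDH release into supernatant measured by resorufin fluorescence marking membrane damage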). The essentials: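 Primary human neural progenitor spheres migrate and differentiate on laminin. Compound is present from the start of differentiation, with DMSO kept at or below 0.1%. At 72 h, supernatant LDH is quantified fluorometrically, with values fitted in the positive direction.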

Assay [11] can be described thus: IUF_NPC2-5_cytotoxicity_120hr: Cytotoxicity Assessment at 120 hours in the Leibniz Research Institute for Environmental Medicine (IUF) Neural Progenitor Cell Migration and Differentiation Assay (NPC2-5) (AID 2284307; active = hit-call score of the fitted dose curve at least 0.9, where 1 is the maximum). The essentials:
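Human fetal (GW 16-19) neural progenitor spheres (0.3 mm) plated on poly-D-lysine/laminin in N2 differentiation medium, exposed 120 h with half-medium renewal at day 3; 7 concentrations plus solvent control, DMSO ≤0.1%. LDH release in supernatant read by resorufin fluorescence.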

The nature of assay [12]: IUF_NPC2-5_cell_number_120hr: Cell Number Assessment at 120 hours in the Leibniz Research Institute for Environmental Medicine (IUF) Neural Progenitor Cell Migration and Differentiation Assay (NPC2-5) (AID 2284308).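 Note: count of Hoechst-stained nuclei in migration zone around plated human neural progenitor spheres.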 The essentials:
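Human fetal neural progenitor spheres (0.3 mm) plated on poly-D-lysine/laminin in N2 differentiation medium, exposed five days across 7 concentrations with half-medium refresh at day 3. Hoechst-positive nuclei counted in migration area at 120 h, relative to DMSO.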

Assay [13] can be described thus: IUF_NPC2-5_viability_120hr: Viability Assessment at 120 hours in the Leibniz Research Institute for Environmental Medicine (IUF) Neural Progenitor Cell Migration and Differentiation Assay (NPC2-5) (AID 2284312). In outline: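 Human fetal (GW 16-19) neural progenitor spheres of 0.3 mm were plated on poly-D-lysine/laminin in N2 differentiation medium and exposed from day 0 for 120 h, with half-medium refresh at day 3. Viability was read as alamar blue resazurin-to-resorufin fluorescence against DMSO.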

The nature of assay [14]: IUF_NPC1_cytotoxicity_72hr: Cytotoxicity Assessment at 72 hours in the Leibniz Research Institute for Environmental Medicine (IUF) Neural Progenitor Cell Proliferation Assay (NPC1) (AID 2284332; active = hit-call score of the fitted dose curve at least 0.9, where 1 is the maximum;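 note: rising LDH signal means more cytotoxicity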). The essentials: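 Membrane-integrity loss is scored from LDH released into the medium, detected as resorufin fluorescence, with activity fitted upward relative to baseline. Test material stays on human fetal-derived progenitor spheres for 72 h.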

Another assay concerns DIO2 (gene 1734). Briefly: CCTE_GLTED_hDIO2: CCTE's human Deiodinase 2 (DIO2) Inhibition Assay, Great Lakes Toxicology and Ecology Division (GLTED) Lab (AID 2284050; active = hit-call score of the fitted dose curve at least 0.9, where 1 is the maximum). In outline:
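Inhibition is judged by reduced iodide release: uninhibited human DIO2 frees iodide from substrate over 3 h, measured afterward by Sandell-Kolthoff colorimetry. Iodinated chemicals or nitrite, iron and thiocyanate may interfere.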

For the next assay, the system named is DIO3 (gene 1735). The assay can be described thus: CCTE_GLTED_hDIO3: CCTE's human Deiodinase 3 (DIO3) Inhibition Assay, Great Lakes Toxicology and Ecology Division (GLTED) Lab (AID 2284055; active = hit-call score of the fitted dose curve at least 0.9, where 1 is the maximum;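 note: potency is for inhibition seen as loss of released iodide signal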). In outline:
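Human type 3 deiodinase, expressed via adenovirus system, was exposed to test chemicals for 3 hours in a cell-free format. Released iodide was then determined spectrophotometrically by Sandell-Kolthoff; plates ran in triplicate.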

For `CCCCOCCOP(=O)(O)OCCOCCCC`, the call in [1], in assay [2], in assay [4], in assay [5], in assay [6] and in assay [7] was inactive. In addition, the compound was called inactive in [8], in assay [9], in [10], in assay [11], in assay [12] and in assay [13]. Moreover, in assay [14], the compound was classed as inactive. Moreover, the AC50 in assay [3] was 2460 nM (active).
Turning to `COc1cc(O)c(CC=C(C)C)c(O)c1C(=O)/C=C/c1ccc(O)cc1`, the concentration at half-maximal activity (AC50) with DIO2 (gene 1734) was 215 nM (active) and 797 nM (active); with DIO3 (gene 1735), 150 nM (active) and 222 nM (active).

As usually defined, the AC50 is the midpoint of the concentration-response curve, whichever way the signal moves.
